Measured values taken from ChEMBL document CHEMBL3433997, “St. Jude Leishmania screening dataset” (2016).

biological target: Hexose transporter 1 (Plasmodium falciparum) (UniProt O97467); test: ST_JUDE_LEISH: Cytotoxicity at 2uM final concentration against transgenic Leishmania Mexicana promastigotes LmPfHT that are glucose transport deficient and complemented with the Plasmodium falciparum hexose transporter. Activity is measured by DNA content using SYBR green in vitro; assay type: functional

| Compound | inhibition [%] |
| --- | --- |
| Cc1ccc(F)c(NC(=O)c2c(-c3c(F)cccc3Cl)noc2C)c1 | 2.09 |
| CC1=NN(c2ccc(C)c(C)c2)C(=O)C1=NNc1cccc(-c2cccc(NC(=O)OC(C)(C)C)c2)c1O | 1.44 |
| CC(C)(C)c1ccc(-c2ccccc2CNC(=O)c2cccc(O)c2)cc1 | 6.5 |
| O=C(Nc1ccncc1)Nc1ccc2c(c1)CCN(C1CCC1)CC2 | 3.34 |
| CCN(CC)CCOc1ccc(N(Cc2ccc(C(C)(C)C)cc2)C(=O)c2ccc(Cc3ccccc3)cc2)cc1OC | 14.8 |
| COc1ccc2nccc(N3CCC(CCNCc4cc5c(cn4)OCCO5)CC3)c2n1 | 0.24 |
| c1cncc(CN2CCCN(c3ccc4c(c3)CCN(Cc3ccc(-c5ncc[nH]5)cc3)CC4)CC2)c1 | 2.7 |
| Cc1ccc(CNC(=N)NC(=O)c2nc(Cl)c(NCc3ccc(Cl)cc3)nc2N)c(C)c1 | 0.67 |
| CC(C)C[C@H](Nc1ccnc(NCC2CCCCC2)n1)C(=O)Nc1ccccc1 | 3.97 |
| O=[N+]([O-])c1cccc(CNCC2CCN(Cc3ccc(Cl)c(Cl)c3)CC2)c1 | 9.74 |
| Cc1cc(C(=O)NCc2ccc(-c3c(C)noc3C)cc2)n(-c2ccccc2)n1 | 4.63 |
| CCn1c(C=Cc2cc(Br)ccc2O)nc2ccccc2c1=O | 0.39 |
| COc1ccccc1-c1csc(C(=O)NCC2CCN(Cc3ccc(C(C)C)cc3)C2)c1 (stereo not given) | -2.5 |
| COc1ccc2nccc([C@@H](O)CN3CCC(NCc4cc5ccccn5n4)CC3)c2c1 | 4.49 |
| Cc1cccc2nc(-c3ccc(-c4cccc(NC(=O)Nc5ccc(F)c(F)c5F)c4)cc3)[nH]c12 | 3.05 |
